Experimental data from PubChem BioAssay.
Values without a mark were called inactive. For some of these results: Measured potencies and affinities stand elsewhere. Calls of active or inactive are those of the source. Unless noted, how the calls were made is not given here.

Key:
[1] = antimalarial activity against Dd2 strain (AID 2302;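 active means growth inhibition above 50% at the single 2 µM test dose, taken to imply half-maximal potency below 2 µM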;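 further: 0% = DMSO untreated growth and 100% = chloroquine plus artemisinin killed control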); conditions: P. falciparum Dd2 in RBCs, LDH growth readout, 72 h; at 2 µM; hits give high values
[2] = HepG2 cytotoxicity, primary screen, cytotoxicity control for P. falciparum antimalarial project, cell-based, ATP luminescence (AID 2303;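 active means inhibition above 50%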;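 further: 0% = DMSO wells and 100% = digitonin-killed cells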); conditions: HepG2 viability, 24-48 h, at 10 µM, hits give high values
[3] = target: L-lactate dehydrogenase (Plasmodium falciparum (isolate CDC / Honduras)) (UniProt Q27743); assay: PfLDH activity inhibition – cell lysate, 3D7 strain, counter-screen for P. falciparum growth inhibition project (AID 2304);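 further: 0% = vehicle and 100% = reference inhibitor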; conditions: P. falciparum 3D7 crude extract, LDH APAD/NBT absorbance; at 2 µM; hits give high values
[4] = inhibition of 3D7 malaria parasite growth – strain 3D7 (AID 2306);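 further: 0% = DMSO wells and 100% = chloroquine plus artemisinin control wells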; conditions: P. falciparum 3D7 erythrocytic growth, LDH absorbance, 72 h; at 2 µM; hits give high values
[5] = target: Calcium-dependent protein kinase 1 (Plasmodium falciparum (isolate 3D7)) (UniProt P62344); assay: PfCDPK1 kinase inhibitors, biochemical, TCAMS library (AID 1159585; cut-off not given, nearly all actives have IC50 up to about 0.98 µM;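 further: inhibitors leave more ATP so luminescence rises with inhibition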); conditions: recombinant PfCDPK1, Kinase-Glo ATP depletion luminescence
[6] = target: Plasmodium falciparum protein kinase 6 (PK6, PF3D7_1337100) (UniProt Q8IDW1); assay: PfPK6 kinase inhibitors, biochemical, TCAMS library (AID 1159586); conditions: recombinant PfPK6, Kinase-Glo ATP depletion luminescence
[7] = target: Protein kinase 7 (PK7), Plasmodium falciparum 3D7 (PF3D7_0213400) (UniProt Q7YTF7); assay: inhibition of Plasmodium PK7 catalytic activity – biochemical, TCAMS antimalarial set, Kinase-Glo luminescence (AID 1159587); conditions: recombinant PfPK7, Kinase-Glo ATP depletion luminescence
[8] = target: Calcium-dependent protein kinase 4 (Plasmodium falciparum (isolate 3D7)) (UniProt Q8IBS5); assay: PfCDPK4 kinase inhibitors, biochemical, TCAMS library (AID 1159588; cut-off not given, nearly all actives have IC50 up to about 0.91 µM); conditions: recombinant PfCDPK4, Kinase-Glo ATP depletion luminescence
Chain of Calcium-dependent protein kinase 4 (Plasmodium falciparum (isolate 3D7)) (Q8IBS5 whole entry, looked up): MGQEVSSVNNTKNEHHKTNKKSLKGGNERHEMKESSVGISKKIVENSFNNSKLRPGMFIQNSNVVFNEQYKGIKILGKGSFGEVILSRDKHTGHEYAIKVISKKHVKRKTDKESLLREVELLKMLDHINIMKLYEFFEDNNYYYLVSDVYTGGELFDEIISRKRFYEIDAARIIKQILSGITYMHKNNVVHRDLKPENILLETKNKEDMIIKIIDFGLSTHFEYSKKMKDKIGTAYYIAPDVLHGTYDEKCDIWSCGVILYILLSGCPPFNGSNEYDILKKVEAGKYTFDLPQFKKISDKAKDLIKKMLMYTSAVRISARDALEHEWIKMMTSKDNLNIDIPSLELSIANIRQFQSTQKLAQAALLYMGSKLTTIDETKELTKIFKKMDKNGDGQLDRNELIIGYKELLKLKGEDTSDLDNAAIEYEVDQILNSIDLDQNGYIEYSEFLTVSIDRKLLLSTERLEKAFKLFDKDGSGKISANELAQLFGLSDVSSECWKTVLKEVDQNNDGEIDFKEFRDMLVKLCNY

Chain of Protein kinase 7 (PK7), Plasmodium falciparum 3D7 (PF3D7_0213400) (Q7YTF7 1-343): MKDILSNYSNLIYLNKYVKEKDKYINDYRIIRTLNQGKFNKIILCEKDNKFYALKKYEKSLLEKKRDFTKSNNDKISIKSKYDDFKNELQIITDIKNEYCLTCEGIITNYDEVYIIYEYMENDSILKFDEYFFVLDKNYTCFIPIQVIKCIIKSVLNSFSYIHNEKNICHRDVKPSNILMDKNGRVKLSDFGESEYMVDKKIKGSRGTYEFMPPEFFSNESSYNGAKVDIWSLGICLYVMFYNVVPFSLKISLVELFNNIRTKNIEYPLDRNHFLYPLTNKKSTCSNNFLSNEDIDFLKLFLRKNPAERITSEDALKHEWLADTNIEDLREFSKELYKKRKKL
Chain of L-lactate dehydrogenase (Plasmodium falciparum (isolate CDC / Honduras)) (Q27743 whole entry, looked up): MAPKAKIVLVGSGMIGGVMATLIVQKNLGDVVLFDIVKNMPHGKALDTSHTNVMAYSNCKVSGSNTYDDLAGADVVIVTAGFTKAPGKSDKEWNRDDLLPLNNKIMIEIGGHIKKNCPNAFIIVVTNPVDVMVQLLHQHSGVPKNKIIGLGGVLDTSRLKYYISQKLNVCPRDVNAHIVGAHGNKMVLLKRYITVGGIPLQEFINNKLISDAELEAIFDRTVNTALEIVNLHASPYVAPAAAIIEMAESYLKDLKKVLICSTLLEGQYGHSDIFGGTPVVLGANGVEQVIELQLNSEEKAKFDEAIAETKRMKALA
Chain of Plasmodium falciparum protein kinase 6 (PK6, PF3D7_1337100) (Q8IDW1 1-305): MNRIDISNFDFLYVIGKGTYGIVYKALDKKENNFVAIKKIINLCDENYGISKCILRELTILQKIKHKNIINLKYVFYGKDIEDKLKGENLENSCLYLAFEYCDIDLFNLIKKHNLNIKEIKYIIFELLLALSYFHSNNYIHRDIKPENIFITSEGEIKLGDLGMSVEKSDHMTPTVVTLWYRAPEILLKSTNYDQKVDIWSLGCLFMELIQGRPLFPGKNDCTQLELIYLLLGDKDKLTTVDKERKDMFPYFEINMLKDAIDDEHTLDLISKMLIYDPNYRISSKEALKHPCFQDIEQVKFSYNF
Chain of Calcium-dependent protein kinase 1 (Plasmodium falciparum (isolate 3D7)) (P62344 whole entry, looked up): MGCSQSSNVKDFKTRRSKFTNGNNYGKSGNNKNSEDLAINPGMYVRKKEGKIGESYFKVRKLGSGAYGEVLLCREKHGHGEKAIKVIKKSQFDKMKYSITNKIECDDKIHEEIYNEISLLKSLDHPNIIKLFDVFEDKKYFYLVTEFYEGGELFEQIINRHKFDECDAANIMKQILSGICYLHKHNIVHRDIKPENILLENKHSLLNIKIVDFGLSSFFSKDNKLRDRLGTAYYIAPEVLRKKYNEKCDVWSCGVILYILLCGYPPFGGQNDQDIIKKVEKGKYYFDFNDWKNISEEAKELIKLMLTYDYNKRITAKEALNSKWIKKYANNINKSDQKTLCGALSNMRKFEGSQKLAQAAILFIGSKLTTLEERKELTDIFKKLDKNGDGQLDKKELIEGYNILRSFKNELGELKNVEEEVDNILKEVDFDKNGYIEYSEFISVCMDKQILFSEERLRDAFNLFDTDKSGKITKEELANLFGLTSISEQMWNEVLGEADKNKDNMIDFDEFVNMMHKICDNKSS

| SMILES | growth inhibition [1] | inhibition [2] | inhibition [3] [%] | growth inhibition [4] | outcome [5] | outcome [6] | outcome [7] | outcome [8] |
| --- | --- | --- | --- | --- | --- | --- | --- | --- |
| CCc1c[nH]c2c(N3CCCS3(=O)=O)cc(C(=O)N[C@@H](Cc3ccccc3)[C@H](O)CNC3CCCCC3)cc12 | 89% (active) | 6% | -7 | 99% (active) | inactive | inactive | inactive | inactive |
| Cc1cccc(Cn2nc(-c3ccccc3)c(N3CCCCC3)cc2=O)c1 | -2% | 29% | 0 | 98% (active) | inactive | inactive | inactive | inactive |
| COc1cc(C(=O)N2CC[C@@H](CCN3CCC4(CC3)CN(S(C)(=O)=O)c3ccccc34)C[C@H]2Cc2ccc(Cl)c(Cl)c2)cc(OC)c1OC | 99% (active) | 29% | 4 | 101% (active) | inactive | inactive | inactive | inactive |
| C=CCc1ccccc1OCC(O)CN(C1CCCCC1)C1CCCCC1 (stereo not given) | 84% (active) | 50% (active) | 1 | 93% (active) | inactive | inactive | inactive | inactive |
| COC(=O)c1ccc(CN2CCC(N(Cc3cccc(Oc4ccccc4)c3)S(=O)(=O)c3ccc(NC(C)=O)cc3)CC2)cc1 | 86% (active) | -1% | -6 | 82% (active) | inactive | inactive | inactive | inactive |
| O=C(Nc1ccc2nc(-c3ccc4nc(NC(=O)C5CCCCC5)sc4c3)[nH]c2c1)C1CCCCC1 | 68% (active) | 84% (active) | -9 | 100% (active) | inactive | inactive | inactive | inactive |
| COC(=O)c1cccc(CNCc2cccc(-c3cccc(-c4nc5ccc(F)cc5[nH]4)c3)c2)c1 | 52% (active) | 27% | 1 | 101% (active) | inactive | inactive | inactive | inactive |
| O=C(Nc1cccc(CN2CCN(Cc3ccc(O)cc3)CC2)c1)c1cc2ccccc2s1 | 26% | 15% | -4 | 100% (active) | inactive | inactive | inactive | inactive |
| COc1ccc(C[C@@H](N)C(=O)N[C@H]2[C@@H](O)[C@H](n3cnc4c(N(C)C)ncnc43)O[C@@H]2CO)cc1 | 100% (active) | 99% (active) | 0 | 101% (active) | inactive | inactive | inactive | inactive |
| COc1ccc(-c2c(C(F)(F)F)nn(C)c2NC(=O)Nc2ccc(F)cc2F)cc1 | 99% (active) | 8% | -4 | 101% (active) | inactive | inactive | inactive | inactive |
| Nc1ccc2[nH]cc(C3CCN(CC4CCC(NC(=O)/C=C/c5ccccc5Cl)CC4)CC3)c2n1 (stereo not given) | 45% | 7% | -3 | 100% (active) | inactive | inactive | inactive | inactive |
| CN1CCN(c2ccc(Nc3c(C(N)=O)cnc4cc(-c5ccoc5)ccc34)cc2C(F)(F)F)CC1 | 97% (active) | 13% | -9 | 100% (active) | inactive | inactive | inactive | inactive |
| Cc1[nH]c2ccccc2c(=O)c1Br | 84% (active) | 2% | 3 | 94% (active) | inactive | inactive | inactive | inactive |
| COc1cc(NCCCNC(=O)c2ccc(Cl)c(Cl)c2)nc2ccccc12 | 101% (active) | 48% | 5 | 99% (active) | inactive | inactive | inactive | inactive |
| COc1ccc(NC(=O)c2ccc(C=Cc3ccc(C(F)(F)F)cc3)cc2)cc1N1CCN(C)CC1 | 47% | 46% | -6 | 99% (active) | inactive | inactive | inactive | inactive |
| Cc1cccc2[nH]c(-c3ccc(-c4cccc(CNCCN(C)C)c4)cc3)nc12 | 98% (active) | 6% | 0 | 102% (active) | inactive | inactive | inactive | inactive |
| CCCc1cc(NC2CCN(C)CC2)nc(Nc2cccc(OC)c2)n1 | 28% | 31% | -3 | 100% (active) | inactive | inactive | inactive | inactive |
| C=C(C)CSc1nc2c(c(=O)n1CCc1ccccc1)C1(CCCC1)Cc1ccccc1-2 | 80% (active) | 14% | -5 | 101% (active) | inactive | inactive | inactive | inactive |
| CCCN(CCCCCCN(CCC)CCc1ccc(O)c(O)c1)CCc1ccc(O)cc1 | 5% | 0% | -1 | 90% (active) | inactive | inactive | inactive | inactive |
| COc1ccc(-c2ccc(CNC(=O)c3ccc(Cl)cc3)c(F)c2)cc1CN1CCCN(C)CC1 | 48% | 25% | -5 | 99% (active) | inactive | inactive | inactive | inactive |
